The values below come from PubChem BioAssay (NCI).

The panel holds about 83,000 compounds, 20% with a hit somewhere; the sample as a whole holds those more often.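 96-well plates, one dose, 48 hours. Percent growth reported; active if below 10.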 Unmarked numbers belong to inactive results. Calls of active or inactive are those of the source.

What all share (assay): NCI-60 one-dose screen, 48 h (100 = growth as untreated, 0 = no growth, -100 = all killed)
Assay [1] deals with SK-MEL-2 melanoma. As to conditions: 10 µM unless noted.
Assay [2] relates to EKVX NSCLC. The conditions noted are these: 10 µM unless noted.
Assay [3] relates to SN12C renal. As to conditions: 10 µM unless noted.
For assay [4], the system named is UO-31 renal. As to conditions: 10 µM unless noted.
The test system of assay [5] is TK-10 renal. The conditions noted are these: 10 µM unless noted.
For assay [6], the system named is ACHN renal. The conditions noted are these: 10 µM unless noted.
The test system of assay [7] is CAKI-1 renal. The conditions noted are these: 10 µM unless noted.
The subject of assay [8] is A498 renal. As to conditions: 10 µM unless noted.
Assay [9] deals with CCRF-CEM leukemia. As to conditions: 10 µM unless noted.
Assay [10] relates to MOLT-4 leukemia. As to conditions: 10 µM unless noted.
Assay [11] relates to SR leukemia. The conditions noted are these: 10 µM unless noted.
The subject of assay [12] is RPMI-8226 leukemia. The conditions noted are these: 10 µM unless noted.
Assay [13] has as its system OVCAR-8 ovarian. As to conditions: 10 µM unless noted.
The test system of assay [14] is OVCAR-5 ovarian. As to conditions: 10 µM unless noted.
For assay [15], the system named is OVCAR-4 ovarian. The conditions noted are these: 10 µM.
Assay [16] deals with SK-OV-3 ovarian. The conditions noted are these: 10 µM unless noted.
In assay [17] the test system is OVCAR-3 ovarian. As to conditions: 10 µM unless noted.
Assay [18] has as its system NCI/ADR-RES ovarian. The conditions noted are these: 10 µM unless noted.
Assay [19] relates to HS 578T breast. As to conditions: 10 µM unless noted.
Assay [20] relates to IGROV1 ovarian. As to conditions: 10 µM unless noted.

As for `CCN(CC)CCCNCc1cc(-c2ccccc2)nc2ccccc12`, the growth in assay [1] is 109%; in assay [2], 93.7%; in assay [3] it was 48%; in assay [4], 23.7%; in [5] it was 46.8%; in [6] it was 101%. For the same molecule, the growth was 100% in assay [7]; 75.2% in [8]; 11.8% in assay [9]; 8.2% (active) in assay [10]; 4.37% (active) in assay [11]; 20% in assay [12]. The growth in assay [13] is 35.1%; in assay [14] it was 109%; in [15] it was 56.3%; in [16] it was 92.4%; in [17], 35.7%; in assay [18], -32% (active).

With `CSc1nc2sc3cc(Cl)c(Cl)cc3n2c(=N)c1C#N`, the growth in assay [1] was 102%; in [2] it was 80.1%; in assay [3], 98.4%; in assay [4], 69.3%; in assay [5] it was 121%; in [6] it was 117%. The growth in assay [7] is 87.9%; in [8], 116%; in [9], 107%; in [10], 95.5%; in assay [11], 106%; in assay [12], 112%. Also, the growth in assay [13] was 91.4%; in assay [14], 123%; in assay [15], 97.5%; in [16], 89.3%; in [19] it was 91.9%; in [18], 101%.

For `O=C(N/N=C/c1c(Cl)cccc1Cl)c1cccc(Nc2ccnc(C(F)(F)F)c2)c1`, the growth in assay [1] is 92.2%; in assay [2], 74.4%; in [3] it was 91%; in [4] it was 77.4%; in [5], 90.8%; in assay [6] it was 87.5%. For the same molecule, the growth in [7] was 88%; in [8], 95.3%; in assay [9], 87.8%; in assay [10], 88.1%; in assay [11], 106%; in assay [12], 70.1%. Besides, the growth is 89.9% in [13]; 108% in assay [14]; 69.3% in assay [15]; 102% in assay [16]; 107% in [19]; 102% in assay [18].

Turning to `COc1ccc(-c2cc(-c3ccccc3)nc(NCCNc3ccnc4cc(Cl)ccc34)n2)cc1`, the growth was -77.3% (active) in assay [1]; -88.1% (active) in assay [2]; -92.9% (active) in assay [3]; -91.9% (active) in assay [4]; -81.7% (active) in assay [5]; -94.2% (active) in assay [6]. Moreover, the growth in assay [7] is -86.5% (active); in assay [8], 5.73% (active); in assay [9], -30.7% (active); in [10], -44.4% (active); in assay [11], -7.13% (active); in assay [12], -34.4% (active). The growth in assay [13] is -60.2% (active); in assay [14] it was -96.6% (active); in [15] it was -48.8% (active); in assay [20], -74.1% (active); in assay [17], -82.6% (active); in [19], -53.9% (active). Further, the growth in assay [18] was -71.9% (active).

Regarding `Cn1c(=O)c(C#N)c(-c2ccco2)n2c(S(=O)(=O)Cc3ccccc3)nnc12`, the growth in [1] is 58.5%; in [2], 99.7%; in [3], 110%; in [4] it was 41.4%; in assay [5], 78.3%; in assay [6], 65.9%. For the same molecule, the growth in [7] is 82.4%; in assay [8], 84.8%; in assay [9], 77.4%; in assay [10], 102%; in assay [11], 65.3%; in [12], 80.4%. In addition, the growth is 48.9% in [13]; 99.3% in [14]; 81.9% in [15]; 111% in assay [16]; 103% in assay [17]; 124% in assay [19]. For the same molecule, the growth in assay [18] was 90.4%.

Consider `Cc1ccc(C2=C/C(=C/c3ccc(Br)cc3)C(=O)N2CCc2ccc(S(N)(=O)=O)cc2)cc1`, for which the growth was 98.6% in assay [1]; 92.8% in assay [2]; 95.9% in assay [3]; 61.8% in assay [4]; 110% in assay [5]; 97.7% in assay [6]. The growth in [7] was 65%; in assay [8], 78.5%; in assay [9], 104%; in [10] it was 82.1%; in assay [11], 87.2%; in assay [12] it was 96.1%. For the same molecule, the growth in assay [13] was 95.7%; in assay [14] it was 97.2%; in assay [15], 91.5%; in assay [20], 85.5%; in assay [17] it was 104%; in assay [19] it was 93.4%. For the same molecule, the growth in assay [18] was 89.1%.

As to `COc1ccc(-c2ccc(NNC(=O)c3ccc(F)cc3)nn2)cc1OC`, the growth is 93.5% in assay [1]; 40.5% in assay [2]; 57.1% in [3]; 34.8% in assay [4]; 43.7% in assay [5]; 54.8% in assay [6]. The growth was 17.3% in [7]; 2.09% (active) in assay [8]; 79.5% in assay [9]; 60.2% in assay [10]; 51% in assay [11]; 70.7% in [12]. In addition, the growth was 66.8% in [13]; 50.3% in [14]; 81.8% in [15]; 22.1% in [20]; 78.6% in assay [17]; 41.1% in [19]. Further, in assay [18], the growth was 65.4%.

`O=C(COc1cccc(/C=C2\Oc3ccccc3C2=O)c1)c1ccc([N+](=O)[O-])cc1`: the growth in [1] was 92.1%; in assay [2], 95%; in assay [3] it was 92.6%; in [4], 81.2%; in assay [5], 119%; in [6] it was 101%. Moreover, the growth in [7] was 108%; in assay [8], 100%; in [9] it was 63.1%; in assay [10], 72%; in [11] it was 80.9%; in assay [12], 75.5%. For the same molecule, the growth in assay [13] is 97.1%; in assay [14] it was 97.1%; in assay [15], 97%; in assay [16], 121%; in [19], 98.4%; in assay [18] it was 79.1%.
